Source: PubChem BioAssay AID1565 (Sanford-Burnham Center for Chemical Genomics, 2009)
Screen size: about 290,000 compounds; about 3,200 (1.1%) were called active. Rule as the data show it: active = inhibition above about 60%; inactive = the rest. Many of the other results were omitted from the sample, so actives are more common in it than they were. Peptide text beside a SMILES is read from it.

The compounds below were run against Phosphoethanolamine/phosphocholine phosphatase (Homo sapiens) (UniProt Q8TCT1) (assay: PubChem AID 1565). Settings: recombinant PHOSPHO1, absorbance phosphatase assay; at 13.3 µM; active compounds read high.
Sequence of Phosphoethanolamine/phosphocholine phosphatase (Homo sapiens) (Q8TCT1 whole entry, looked up): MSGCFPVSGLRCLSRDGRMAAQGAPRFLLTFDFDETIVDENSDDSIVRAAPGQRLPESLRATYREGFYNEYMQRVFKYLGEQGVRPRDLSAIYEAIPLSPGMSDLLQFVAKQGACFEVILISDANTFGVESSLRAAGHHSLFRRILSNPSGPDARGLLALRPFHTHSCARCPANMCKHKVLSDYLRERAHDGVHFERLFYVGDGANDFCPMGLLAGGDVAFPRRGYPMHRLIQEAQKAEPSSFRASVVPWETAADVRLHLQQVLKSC

| SMILES | inhibition |
| --- | --- |
| COc1ccc(C2NC(=O)N(C)C(C)=C2[N+](=O)[O-])cc1 (stereo unspecified) | 14.1% (inactive) |
| COc1cc(/C=N/N2CCN(c3ccccc3)CC2)ccc1OC(C)=O | 13.8% (inactive) |
| O=C(CN1CCN(C/C=C/c2ccccc2)CC1)Nc1ccc(F)cc1F | 35.8% (inactive) |
| COc1ccc(CCNC(=O)COC(=O)c2ccc[nH]c2=O)cc1 | 0.3% (inactive) |
| O=C(CNC(=O)c1ccccc1)NCC(=O)OCC(=O)c1ccccc1 (HELM PEPTIDE1{[O=C(c1ccccc1)[*:2]].G.G.[O=C(CO[*:1])c1ccccc1]}$$$$V2.0) | 27.8% (inactive) |
| COc1ccc(Cl)cc1NC(=O)CN1CCN(C(=O)N2CCOCC2)CC1 | 4.5% (inactive) |
| COc1cc(C(=O)OC2CCOC2=O)c([N+](=O)[O-])cc1OC (stereo unspecified) | 32.3% (inactive) |
| C=CCn1c(SCC(=O)Nc2nc3ccccc3s2)nnc1-c1ccccc1O | -17.5% (inactive) |
| Cc1ccc(OCc2n[nH]c(=S)n2-c2ccccc2)cc1 | 60.9% (active) |
| O=C(NCCN1CCCC(O)C1)c1cc(COc2c(F)cccc2F)on1 (stereo unspecified) | 54.7% (inactive) |
| C=CCn1c(-c2ccccc2OCC)n[nH]c1=S | -30.9% (inactive) |
| CSc1nnc(-c2ccncc2)n1CCCN1CCCC1=O | 86.5% (active) |
| COc1cc(NC(=O)CN(C)S(=O)(=O)c2ccc3nc(C)sc3c2)cc(OC)c1 | -3% (inactive) |
| COc1ccc(O)c(/C=N/N=C/c2cccc([N+](=O)[O-])c2)c1 | 4.2% (inactive) |
| COc1ccc(N(Cc2cc3cc(OC)ccc3[nH]c2=O)S(C)(=O)=O)cc1 | -2.4% (inactive) |
| CC1(C)NC(=O)N(CC(=O)Nc2cc(C(F)(F)F)cc(C(F)(F)F)c2)C1=O | 24% (inactive) |
| S=c1[nH]ccn1-c1ccc(Cl)cc1 | -13% (inactive) |
| CCCCCCC(=O)Nc1nc(C)c(-c2csc(Nc3cccc(OC)c3)n2)s1 | 104% (active) |
| CCOC(=O)c1ccc(Nc2cc(C)nc3nc(C)nn23)cc1 | -1.2% (inactive) |
| NC(=O)c1c(NC(=O)CSc2nc(N)cc(=O)[nH]2)sc2c1CCCC2 | 12.9% (inactive) |
| N#CC(C#N)=CN=c1ccn(Cc2ccc(Cl)cc2Cl)cc1 | 34% (inactive) |
| O=c1/c(=C/c2ccc(CNS(=O)(=O)c3ccccc3)o2)sc2n1CCN=2 | 97.8% (active) |
| O=C(COc1ccc(Cl)cc1Cl)NCCCNC(=O)c1cnccn1 | 44.9% (inactive) |
| CCc1ccc(NC2Nc3cc(C)nn3S2)cc1 (stereo unspecified) | -1% (inactive) |

| SMILES | inhibition |
| --- | --- |
| Cc1nc2sc(C(c3ccco3)N3CCOCC3)c(O)n2n1 (stereo unspecified) | -2.3% (inactive) |
| O=C(CSc1cccc2cccnc12)N/N=C/c1cccnc1 | -11.2% (inactive) |
| Cc1c(C(=O)NCC(c2ccco2)N2CCCC2)oc2ccc(Cl)cc12 (stereo unspecified) | 7% (inactive) |
| Cc1ccc(C(=O)N(CC(=O)NC2CCCC2)c2ccc(F)cc2)s1 | 40.5% (inactive) |
| O=C(c1ccccc1)c1ccc(C(=O)N2CCN(c3ccccc3)CC2)cc1 | 70.6% (active) |
| O=S1(=O)N=C(N(CCO)/N=C/c2ccccc2F)c2ccccc21 | 28.4% (inactive) |
| O=c1cc(Cl)c2ccccc2n1-c1ccccc1 | 19.9% (inactive) |
| CCCCCCC(=O)Nc1nc(C)c(-c2csc(Nc3cc(Cl)ccc3OC)n2)s1 | 96.2% (active) |
| O=C(NNC(=S)NC(=O)c1cn(-c2ccccc2)nc1-c1ccccc1)c1ccncc1 | 80.9% (active) |
| Cc1cc(C)nc(SCC(=O)c2ccc(Cl)cc2)n1 | 27% (inactive) |
| COc1ccc(S(=O)(=O)NNC(=O)Nc2ccc(C)cc2)c(OC)c1 | 21.8% (inactive) |
| Cn1c(Cn2nnc3ccccc32)nnc1SCC(=O)c1ccccc1F | 68.8% (active) |
| O=C(O)c1cccc(N2C(=O)Nc3ccccc3N2O)c1 | 8.3% (inactive) |
| CCOc1ccc(NC(=O)CCC(=O)NNC(=O)NC2CCCCC2)cc1 | -0.6% (inactive) |
| O=C(CSc1nnnn1C1CCCC1)N1CCCCC1 | 30.7% (inactive) |
| COCCCC1CCN(C(=O)C2CCC(=O)N(C3CCCCCC3)C2)CC1 (stereo unspecified) | 26.5% (inactive) |
| CN(C(=O)CC1C(=O)NCCN1Cc1ccc2ccccc2c1)C1CCOCC1 (stereo unspecified) | 9% (inactive) |
| Cc1onc(-c2ccccc2)c1C(=O)NNC(=S)NC(=O)c1ccc(F)cc1 | -4.5% (inactive) |
| COc1cc(OC)c(C2=NOC(C(=O)Nc3c(C)n(C)n(-c4ccccc4)c3=O)C2)cc1Cl (stereo unspecified) | 64.2% (active) |
| Cc1ccc(OCC(=O)N/N=C\c2ccco2)c(C)c1 | 61.1% (active) |
| Cc1nc([N+](=O)[O-])nn1C12CC3CC(CC(Br)(C3)C1)C2 | 93% (active) |
| Clc1c(OCCCn2ccnc2)ccc2ccccc12 | 13.9% (inactive) |
| CCCC(C)NC(=O)C1CCN(C(=O)C2CC(=O)N(c3ccc(C)cc3)C2)CC1 (stereo unspecified) | 14.2% (inactive) |
| CCCCn1c(SCc2ncc(-c3ccccc3)o2)nc2cc(S(N)(=O)=O)ccc21 | 75.4% (active) |

| SMILES | inhibition |
| --- | --- |
| COc1ccccc1C(=O)OCC(=O)NCCNC(=O)COC(=O)c1ccccc1OC | 70.6% (active) |
| COc1ccc(OCCC(=O)c2ccc(OC)cc2)cc1 | 20% (inactive) |
| COc1ccc(C(=O)CSc2nnc(-c3ccco3)o2)cc1 | 36.7% (inactive) |
| Clc1cccc(N=C2NN=C(c3ccc4c(c3)OCCO4)CS2)c1 | 78% (active) |
| COc1ccc(CCNC(=O)CN2C(=O)CCSc3ccccc32)c(OC)c1 | 6.9% (inactive) |
| CSCC[C@H](NC(=O)N1CCn2c1nc1ccccc12)C(=O)NC1CCCCC1 | 35.5% (inactive) |
| NS(=O)(=O)c1ccc(CCNC(=O)Nc2ccc(Cl)cc2)cc1 | 14.1% (inactive) |
| CCOC(=O)C1(CCOC)CCN(Cc2cc3ccccc3s2)CC1 | 3.1% (inactive) |
| O=S(=O)(/C=C/c1ccccc1)N1CCNCC1 | 37% (inactive) |
| COc1ccc(-c2nnc(NC(=O)CS(=O)(=O)c3ccc(Cl)cc3)o2)c(OC)c1 | 46.9% (inactive) |
| Cc1occc1C(=O)N/N=C/c1ccc(-c2cccc([N+](=O)[O-])c2)o1 | 40.3% (inactive) |
| Cc1ccccc1N1CCN(C2CCCN(C(=O)c3cn4c(C)cccc4n3)C2)CC1 (stereo unspecified) | 22.3% (inactive) |
| Cc1nnc(SCC(=O)Nc2ccc(S(=O)(=O)Nc3ccc(Cl)nn3)cc2)s1 | 7.5% (inactive) |
| Clc1cccc(CN2COc3c(cc(Cl)c4cccnc34)C2)c1 | -4% (inactive) |
| COc1cc(NC(=O)C2CC(c3ccccc3O)=NO2)c(OC)cc1Cl (stereo unspecified) | 24.3% (inactive) |
| O=C(CSc1nnc(-c2cccs2)n1Cc1ccco1)c1ccc2c(c1)OCO2 | -69.6% (inactive) |
| O=C(c1cccc(F)c1)N1CCC(O)(c2cccnc2)CC1 | 36.6% (inactive) |
| COc1ccc(-n2c(C)cc(C(=O)CSc3nnc(-c4cccs4)o3)c2C)cc1 | 85.5% (active) |
| Cn1c(=O)c2c(nc(NCCNC(=O)c3ccco3)n2Cc2ccccc2F)n(C)c1=O | 26.1% (inactive) |
| Cc1cc(=O)n2nc(N3CCCC(C(=O)NCc4ccc(Cl)cc4)C3)sc2n1 (stereo unspecified) | 27.6% (inactive) |
| CCOC(=O)CNC(=O)CSc1nnc(-c2cccc(OC)c2)n1CC | 47.2% (inactive) |
| CCOc1ccc(C(=O)COC(=O)c2ccc(-n3cnnn3)cc2)cc1 | 13.7% (inactive) |
| Cc1ccccc1CCNC(=O)C1CCC(=O)N(Cc2ccc(Cl)cc2)C1 (stereo unspecified) | 27% (inactive) |
| COc1ccc(OCc2n[nH]c(=S)n2N)cc1 | 70.9% (active) |

| SMILES | inhibition |
| --- | --- |
| CN(CC(=O)Nc1ccccc1C(F)(F)F)C(=O)Cc1ccccc1F | 18.7% (inactive) |
| CC(=O)Nc1ccc(N2C(=O)CC(Sc3nccc(C)n3)C2=O)cc1 (stereo unspecified) | 19.2% (inactive) |
| O=C(Nc1ccc(C(=O)NCc2ccccc2Cl)cc1)C1=CSCCO1 | 37.5% (inactive) |
| COc1ccc(C(=O)C2CCCN(C(=O)c3ccc(OC)o3)C2)c(C)c1 (stereo unspecified) | -0.6% (inactive) |
| CCCC(=O)N1CCN(c2nnc(-c3ccc(C)cc3)c3ccccc23)CC1 | 30.8% (inactive) |
| CCn1c(COc2ccc(OC)cc2)nnc1SCC(=O)Nc1cc(OC)ccc1OC | -14.1% (inactive) |
| CCCOC1CCCN(Cc2cn(C)nc2-c2ccccc2F)C1 (stereo unspecified) | 60.1% (active) |
| CN(NS(=O)(=O)c1cccs1)c1ncc(C(F)(F)F)cc1Cl | 33.5% (inactive) |
| COc1ccc(C(=O)OCC(=O)NCCCc2ccccc2)cc1OC | 17.9% (inactive) |
| CC(C)C(C(=O)NCc1ccco1)N(CC1CCCO1)C(=O)CNS(=O)(=O)c1ccc(F)cc1 (stereo unspecified) | 46.2% (inactive) |
| Cc1c2cnn(CC(=O)NCc3ccccn3)c(=O)c2c(C)n1Cc1ccc(Cl)cc1 | -9% (inactive) |
| O=C(CCc1nnc2ccc(NCc3ccco3)nn12)Nc1cc(F)ccc1F | 19.9% (inactive) |
| CC(=O)c1cccc(NC(=O)CN2C(=O)c3cccnc3Oc3ccc(Cl)cc32)c1 | 18.3% (inactive) |
| CCCc1nc(-c2cc3cc(C)ccc3[nH]c2=O)no1 | 76.8% (active) |
| O=C(Cn1c(NCCO)nc2ccccc21)c1ccc(Cl)cc1Cl | 23.3% (inactive) |
| COc1ccc(NS(=O)(=O)c2ccc3oc(SCC(N)=O)nc3c2)cc1 | 6.3% (inactive) |
| CN(c1ccccc1)S(=O)(=O)c1ccc2[nH]c(=O)[nH]c2c1 | 2.8% (inactive) |
| Brc1ccc(-c2nnc(-c3ccccc3)o2)o1 | -10.5% (inactive) |
| CCc1cccc(C)c1NC(=O)CSc1nnc(-c2ccco2)n1N | 22.6% (inactive) |
| CCOc1ccc(OCCSc2nc3ccccc3n2CC(=O)O)cc1 | 13.8% (inactive) |
| COc1ccc(OC)c(-n2nnnc2SCC(=O)Nc2cc(C)ccc2OC)c1 | -22.4% (inactive) |
| CCOc1cc(N2CCOCC2)c(OCC)cc1NC(=O)COc1cccc2cccnc12 | 23.3% (inactive) |
| COc1ccc(OC)c(CNC(=O)Cn2nc(C)c3c(C)n(-c4ccc(C)cc4)nc3c2=O)c1 | 24% (inactive) |
| Cc1cc(C)cc(NC(=O)C2CCCN2S(=O)(=O)c2cccc3cccnc23)c1 (stereo unspecified) | 44.5% (inactive) |
